Source: PubChem (several laboratories)
An excerpt weighted towards active compounds, which were near 2.6% of everything screened.
IDE act = human IDE activators in live cells, primary screen, fluorescence polarization, HEK cells, FAbeta-B substrate. Insulin-degrading enzyme (Homo sapiens), P14735. FAbeta-B cleavage; 0% vehicle, 100% cell-free pure enzyme wells. activation, % at 5.96 µM. 340,000 compounds, 0.073% hits;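 active means activation above the mean of all tested compounds plus 3 SD, set per screening campaign, cut at about 17% in these data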
Target sequence (P14735 whole entry, looked up): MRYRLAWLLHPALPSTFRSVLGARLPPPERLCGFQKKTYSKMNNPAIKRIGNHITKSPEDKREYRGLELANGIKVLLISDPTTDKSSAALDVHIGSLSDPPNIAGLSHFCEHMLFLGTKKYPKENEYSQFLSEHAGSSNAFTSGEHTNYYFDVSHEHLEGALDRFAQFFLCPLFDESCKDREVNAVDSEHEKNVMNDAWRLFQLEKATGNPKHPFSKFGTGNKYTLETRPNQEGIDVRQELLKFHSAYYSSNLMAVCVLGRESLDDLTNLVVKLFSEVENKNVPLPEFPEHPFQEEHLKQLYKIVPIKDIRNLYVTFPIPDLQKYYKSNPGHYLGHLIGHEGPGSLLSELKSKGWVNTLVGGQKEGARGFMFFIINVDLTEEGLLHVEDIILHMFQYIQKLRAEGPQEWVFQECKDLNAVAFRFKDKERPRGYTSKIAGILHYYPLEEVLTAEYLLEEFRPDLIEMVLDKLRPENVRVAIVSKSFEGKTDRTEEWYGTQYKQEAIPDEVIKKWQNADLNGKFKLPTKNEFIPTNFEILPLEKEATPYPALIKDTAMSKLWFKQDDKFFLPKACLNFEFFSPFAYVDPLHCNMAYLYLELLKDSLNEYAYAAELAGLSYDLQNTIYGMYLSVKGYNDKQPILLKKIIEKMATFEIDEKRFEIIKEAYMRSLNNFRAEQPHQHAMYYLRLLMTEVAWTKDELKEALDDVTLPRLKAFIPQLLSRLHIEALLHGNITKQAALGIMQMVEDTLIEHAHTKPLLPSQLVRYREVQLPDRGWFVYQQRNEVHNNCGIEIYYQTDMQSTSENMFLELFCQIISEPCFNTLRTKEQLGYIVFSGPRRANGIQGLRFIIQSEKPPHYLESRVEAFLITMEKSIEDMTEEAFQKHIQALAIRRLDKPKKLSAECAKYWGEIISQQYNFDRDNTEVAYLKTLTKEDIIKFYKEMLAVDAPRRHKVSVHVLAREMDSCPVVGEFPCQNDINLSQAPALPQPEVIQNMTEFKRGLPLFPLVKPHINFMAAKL
CRFR2-BP ag = agonists of CRF-BP/CRF-R2 complex, primary screen, cell-based, HEK293, calcium dye fluorescence, uHTS; AID 588473, 2011; CRF-binding protein / CRF receptor 2 complex (human); calcium dye fluorescence (FLIPR); percent of saturating CRF peptide response; activation, % at 13.2 µM; 350,000 compounds, 0.46% hits;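 active means activation of at least 50%, plus an integration ratio under a set limit after plate pattern correction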;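 further: plate controls were neutral control wells without compound for no effect and CRF at EC100 for full effect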
TPT1 inhibitor = Candida albicans TPT1 enzyme inhibitors, primary screen, biochemical, fluorescence polarization | tRNA 2'-phosphotransferase TPT1 (Candida albicans SC5314) | recombinant caTPT1, FP RNA substrate dephosphorylation | inhibition, % at 5 µM | 300,000 compounds, 0.81% hits;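 active means inhibition above the mean of all tested compounds plus 3 SD, set per screening campaign, cut at about 24% in these data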;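 further: plate controls were DMSO alone for no effect and ferristatin control at 100 nM for full effect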
IDE cell inh = human IDE inhibitors in live cells, primary screen, fluorescence polarization, HEK cells, FAbetaB substrate; 320,000 compounds, 0.41% hits; FAbetaB cleavage; Insulin-degrading enzyme (Homo sapiens), P14735; inhibition, % at 5.59 µM; AID 434962, 2010;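 active means percent inhibition above the average of all tested compounds plus 3 SD, set per screening campaign, cut at about 16% in these data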;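 further: IDE supplied by intact live HEK cells; FP after avidin binding of uncleaved biotin substrate so inhibition keeps polarization high; 0% = DMSO wells and 100% = 60 µM reference IDE inhibitor Ii1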
CRFR2-BP antag = antagonists of CRF-BP/CRF-R2 complex, primary screen, cell-based, HEK293, calcium dye fluorescence, uHTS | AID 588475, 2011 | 350,000 compounds, 0.59% hits | CRF-induced calcium fluorescence | inhibition, % at 11.8 µM;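 active means inhibition of the ligand-induced calcium signal above about 50% at the single tested concentration, limit read from the data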
Myeloid diff 2 = induction of myeloid progenitor differentiation, primary screen, cell-based, flow cytometry, MLPCN library; ER-HoxA9 myeloid progenitors, lysozyme-GFP differentiation; calls only at 10 µM; 360,000 compounds, 1% hits;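 active means normalized GFP-positive differentiation at or above the plate's own cutoff, the solvent-only control mean plus 3 SD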;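 further: cells exposed to compound for four days before flow analysis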
Myeloid diff = inducers of myeloid progenitor differentiation, confirmation, cell-based, GFP/Mac1 flow cytometry, cherry pick 01. AID 651706, 2012. 2,300 compounds, 2% hits. shares compounds with Myeloid diff 2. calls only. ER-HoxA9 myeloid progenitors, GFP/Mac1 double-positive flow;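 active means share of green or green-and-red cells above 9 and 9% in run 1 or 4 and 3% in run 2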
GFP autofluor = compound fluorescence in myeloid differentiation counter-screen; shares compounds with Myeloid diff 2; ER-HoxA9 myeloid progenitors, no estrogen, GFP autofluorescence flow cytometry; vehicle wells 0%, positive control 100%; fluorescence response, % (no concentration beside the values); 2,300 compounds, 7.4% hits; AID 651707;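 active means over 5% cells positive for green fluorescent reporter, or over 2% positive for both it and APC stain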;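 further: range taken on the double positive population between DMSO and positive control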
Starred values were filed as active, the others as inactive; i = inactive; ? = inconclusive; / = no result given; + = active, no number.

SMILES | IDE act | CRFR2-BP ag | TPT1 inhibitor | IDE cell inh | CRFR2-BP antag | Myeloid diff 2 | Myeloid diff | GFP autofluor
CCOC(=O)C1=NN(C(=O)c2ccc(OC)cc2)C(O)(c2ccc(Cl)cc2)C1 (stereo not given) | 2 | 80* | 1 | -2 | -4 | + | i | 0
COC(=O)c1ccc(NC(=O)CN2C(=O)CC(C)S(=O)(=O)c3ccccc32)cc1 (stereo not given) | 3 | -1 | -3 | 6 | -2 | i | / | /
COc1cc(C(=O)OC(C)CN2CCCC2)cc(OC)c1OC (stereo not given) | 2 | 0 | -8 | 4 | -20 | i | / | /
COc1ccc(NS(=O)(=O)c2ccc3oc(SC4CCOC4=O)nc3c2)cc1 (stereo not given) | -3 | 4 | -1 | 1 | -4 | i | i | 0
Cc1cc(NC(=O)CCCSc2nc(-c3ccco3)cc(C(F)(F)F)n2)no1 | 10 | 1 | 0 | 5 | -9 | i | / | /
COc1ccc(CNC(=O)C2CCCN2)cc1OC (stereo not given) | 5 | -1 | 1 | 5 | 13 | i | / | /
CCOC(=O)N1CCN(c2ccc(Cl)c(Cl)c2)CC1 | -7 | -4 | 1 | 6 | 0 | + | i | 0
CC(C)(C)OC(=O)NCCc1nnc(SCc2ccccc2Cl)o1 | -2 | -2 | 0 | 5 | 12 | i | i | 0
CCN(CC)S(=O)(=O)c1cc(NC(=O)Cn2ncc(Cl)c(Cl)c2=O)ccc1C | 5 | 2 | 0 | -2 | 16 | ? | / | /
O=C(CC12CC3CC(CC(C3)C1)C2)NCCN1CCOCC1 | 2 | 1 | 0 | 1 | 6 | i | / | /
O=Cc1ccc(N2CCCC2)o1 | 5 | -1 | 0 | -5 | -7 | i | / | /
CC(=O)C(Cc1cnc(Cl)s1)(Cc1cnc(Cl)s1)C(C)=O | 0 | 0 | -5 | 10 | -7 | i | / | /
Cc1ccc(Cl)cc1N1CCN(Cc2nc3c(c(=O)[nH]c(=O)n3C)n2CCc2ccccc2)CC1 | -1 | -1 | -2 | 3 | -1 | i | i | 0
O=C(CCc1nc2ccccc2[nH]c1=O)OCC(=O)N1CCc2ccccc21 | 4 | 0 | 2 | 2 | 6 | i | i | 0
CCCn1cnc2cc(NC(=O)c3cccs3)ccc21 | 5 | -1 | 0 | 2 | 1 | i | / | /
COc1ccc(Cl)cc1NC(=S)N(Cc1ccccc1C)CC1CCC(C(=O)O)CC1 (stereo not given) | 2 | -1 | 3 | 2 | -4 | i | i | 1
CCOc1ccc(C2CC(c3ccc(OC)c(OC)c3)n3nc(N)nc3N2)cc1 (stereo not given) | 2 | 0 | 1 | 3 | 1 | i | / | /
CC1(C)CC(=O)C=C(Nc2ccc(C(=O)O)cc2)C1 | 5 | 2 | -5 | -3 | 3 | + | i | 0
COc1ccccc1Cc1c(C(C)(C)C)nc2c3ccccc3ccn12 | / | / | / | / | / | + | i | 0
NC(=O)c1cc(N=Nc2c(N)[nH]n(-c3c(Cl)cc(Cl)cc3Cl)c2=O)ccc1Cl | 4 | 0 | 0 | 2 | -6 | i | / | /
COC(=O)CCCC(=O)N1CCC(CCC(=O)NCc2ccc(F)cc2)CC1 | 1 | 1 | -2 | -1 | 6 | i | / | /
O=c1[nH]c2cc3c(cc2cc1CN(Cc1ccco1)C(=S)NCCCN1CCOCC1)OCCO3 | 5 | -1 | 1 | 4 | -24 | i | / | /
O=C1N=C(N2CCN(Cc3ccccc3)CC2)S/C1=C/c1cccs1 | / | -5 | 3 | -2 | -2 | + | i | 0
CC(=O)OCC1OC(n2cc(F)c(=O)[nH]c2=O)C(OC(C)=O)C1OC(C)=O (stereo not given) | 3 | 0 | 2 | 5 | 2 | ? | / | /
Cc1cccc(C)c1NC(=O)Nc1cccs1 | 3 | 3 | 3 | 7 | 14 | i | i | 0
SMILES | IDE act | CRFR2-BP ag | TPT1 inhibitor | IDE cell inh | CRFR2-BP antag | Myeloid diff 2 | Myeloid diff | GFP autofluor
C1CCCCCC(NCCN2CCNCC2)CCCCC1 | 2 | 0 | 2 | -3 | -1 | + | i | 0
CCn1c(Sc2ccc([N+](=O)[O-])cn2)nnc1-c1ccco1 | -3 | -1 | -1 | -1 | 4 | i | i | 0
C[C@@H]1CN([C@H](C)CO)S(=O)(=O)c2ccc(Br)cc2O[C@H]1CN(C)C(=O)Nc1cccc(F)c1 | / | 0 | / | / | -6 | i | i | 0
CN1C2CCC1/C(=C\c1ccccc1F)C(=O)/C2=C/c1ccccc1F | 8 | -1 | 0 | 3 | -21 | i | i | 0
O=C(Cc1ccccc1)N/N=C/c1ccc([N+](=O)[O-])s1 | 2 | -2 | -2 | 0 | 0 | + | i | 3
COC(=O)Cc1ccc(NC(=S)N2CCN(c3ccc(F)cc3)CC2)cc1 | -5 | -1 | 20 | 9 | 11 | i | / | /
CC(=O)Nc1ccc2nc(C3CC3)n(Cc3ccc(Cl)cc3)c(=O)c2c1 | -1 | -5 | 4 | 2 | -39 | i | / | /
C[C@@H]1CN([C@H](C)CO)C(=O)CCCn2nncc2CO[C@@H]1CN(C)S(=O)(=O)c1ccc2ccccc2c1 | / | 3 | / | / | 5 | i | / | /
O=C(CN1CCN(Cc2ccccc2)CC1)Nc1ccccc1 | 0 | 0 | 4 | -1 | 0 | i | / | /
CC1CCN(C(=O)CSc2nnc(CNC(=O)c3ccc(S(=O)(=O)N(C)C)cc3)o2)CC1 | -1 | -1 | 0 | -3 | 9 | / | / | /
Cc1ccc(-n2ccc(=O)c(C(=O)Nc3ccc(S(=O)(=O)Nc4onc(C)c4C)cc3)n2)cc1 | 1 | 1 | -3 | -4 | -6 | ? | / | /
O=C(NCc1ccccc1Br)c1cccc2c1C(=O)c1ccc(N3CCOCC3)cc1S2(=O)=O | / | / | / | -2 | / | / | / | /
Cc1oc(-c2ccccc2F)nc1CS(=O)(=O)CC(=O)NCCN(C)C1CCCCC1 | 7 | -1 | 1 | 1 | -1 | i | i | 0
COc1ccc2ccccc2c1CNC(=O)CC1C(=O)NCCN1CC(C)C (stereo not given) | 4 | 1 | 20 | 10 | 4 | + | i | 0
CCc1nc2ccc(C(=O)Nc3cc(-c4ccccc4)ccc3OC)cn2c1N(C)Cc1nccs1 | / | / | / | / | / | + | i | 0
Cn1cc(Cc2ccc(C(=O)N3CCOCC3)cn2)c2ccccc21 | / | / | / | / | / | i | / | /
